Assay results: PubChem BioAssay AID686978 (National Center for Advancing Translational Sciences (NCATS), 2013)
Values joined by “and” are separate entries in the source; they are usually repeats but may differ in a detail not shown here. Equal values may be shown once. In all, about 420,000 compounds went through this assay and about 64,000 (15%) were called active. Inconclusive results (about 27%) are left out. The list is a sample of the results. Values without a mark were called inactive. Calls follow the shape of the dose curve; as a rule, active = well fitted inhibition curve with a large enough effect; inconclusive = small, poorly fitted or top-dose-only effect; inactive = flat fitted curve, though single readings scatter.

Assay: qHTS for Inhibitors of human tyrosyl-DNA phosphodiesterase 1 (TDP1): qHTS in cells in absence of CPT; also: nearly all actives have a fitted effect of over 55% in size
Details: DT40 Tdp1-/- hTDP1 cells, no CPT, ATP luminescence, 48 h; activity change, negative = growth inhibition: at 46.2 µM (top of the series)
Method in brief: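 Growth kinetics read by CellTiter-Glo luminescence after ≥48 hr at 37 °C. Cells: DT40 Tdp1-/- stably carrying human TDP1, 400 per well, compound exposure in the absence of CPT (DMSO vehicle).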
% is scaled to controls: 0 for no effect and ±100 for the full control effect; potency is read from the fitted curve at half-maximal effect.

| SMILES | activity change, negative = growth inhibition [%] | Potency |
| --- | --- | --- |
| Cc1cc(NC(=O)CSc2ncc(C(F)(F)F)cc2Cl)no1 | -18.9 | – |
| O=c1[nH]c(N2CCOCC2)nc2ccccc12 | -13.4 | – |
| O=C(Nc1cccc(NC(=O)c2ccco2)c1)c1cnccn1 | -18.8 | – |
| CC(OC(=O)CN1C(=O)c2ccccc2C1=O)C(=O)c1ccccc1 (stereo not drawn) | 0.701 | – |
| CC(=O)Nc1cccc(-c2cnc3ccccc3n2)c1 | -14.1 | – |
| CCCCC(CC)CNC(=O)C1CCN(S(=O)(=O)c2cccc3nsnc23)CC1 (stereo not drawn) | -26.8 | – |
| Cc1ccc(S(=O)(=O)N(CC(O)CN2C(=O)NC(C)(C)C2=O)c2cccc([N+](=O)[O-])c2)cc1 (stereo not drawn) | -0.683 | – |
| CCCNC(=O)c1cc(C2CCCCN2S(=O)(=O)c2ccc(C#N)cc2)on1 (stereo not drawn) | -5.54 | – |
| CCOC(=O)CNC(=O)c1cc2c(=O)n3cccc(C)c3nc2s1 | -11.8 | – |
| CCCCN1CC(CO)Oc2cccc(F)c2S1(=O)=O (stereo not drawn) | -19.8 | – |
| Cc1ccc(CNC(=O)C2CCCN2S(=O)(=O)c2ccc3c(c2)C(C)(C)C(=O)N3C)cc1 (stereo not drawn) | -20.1 | – |
| N#Cc1ccc(-c2nc3c(Cl)cc(C(F)(F)F)cn3c2Cc2ccccc2C(F)(F)F)cc1 | -26.2 | – |
| CCc1cc2c(cc3c(=O)n(CC(=O)NCCc4ccc(OC)c(OC)c4)ncn32)s1 | -0.928 | – |
| Cc1ccc(C(=O)OCc2nc(N)nc(Nc3ccccc3C)n2)cc1 | -23.7 | – |
| CC[C@]12c3[nH]c4ccc(Cl)cc4c3CCN1C(=O)[C@@H](CC(=O)NCCN1CCOCC1)C[C@@H]2C(=O)N1CCN(C(=O)C2CC2)CC1 | -1.26 | – |
| NC(=O)C1(N2CCCCC2)CCN(C2CC(=O)N(Cc3ccc(N4CCCC4=O)cc3)C2=O)CC1 (stereo not drawn) | -3.12 | – |
| CCC(C(=O)NC1CCCC1)N(C(=O)c1snc(C(N)=O)c1N)c1ccc2c(c1)OCCO2 (stereo not drawn) | -16.1 | – |
| CCOC(=O)c1c(/N=C/c2cc(C)ccc2O)sc2c1CCC2 | -29.3 | – |
| c1ccc2c(c1)nnn2-c1ccncc1 | – | 5.17 µM (active) |
| COc1ccc(S(=O)(=O)NCCc2cc3ccc(C)c(C)c3[nH]c2=O)cc1 | – | 8.2 µM (active) and 23.1 µM (active) |
| CCCCN1C(=O)/C(=C/C=C2/C=Cc3ccccc3N2CC)SC1=S | – | 8.2 µM (active) |
| Cc1ccc(NS(=O)(=O)c2c(C)[nH]c(C)c2C(=O)N2CCCCC2)c(C)c1 | -17.5 | – |
| Nc1nc(NCC(=O)O)nc(N2CCCCCC2)c1[N+](=O)[O-] | -0.0334 | – |
| O=Cc1cn(-c2ccccc2)nc1-c1ccccn1 | -16.8 | – |

| SMILES | activity change, negative = growth inhibition [%] | Potency |
| --- | --- | --- |
| O=C(/C(=N\O)n1cncn1)c1ccc(Br)cc1Br | 4.39 | – |
| CSc1nc2ccc(S(=O)(=O)N3CCc4ccccc43)cc2s1 | – | 23.1 µM (active) |
| O=C(CSCc1ccc([N+](=O)[O-])cc1)NCCSCc1ccccc1 | -0.761 | – |
| CCOc1ccc(-n2c(C)nc3c(cnn3-c3ccc(C)cc3)c2=O)cc1 | – | 5.8 µM (active) |
| COC(=O)CN1C(=O)N/C(=C/c2ccc(OC)c(C)c2OC)C1=O | 0.0276 | – |
| COc1cccc(CNC(=O)c2cccnc2Sc2ccc(Cl)cc2)c1 | 16.2 | – |
| COc1ccc(-c2cc(-c3ccccc3)nc3c2COc2ccc(Cl)cc2-3)cc1 | -15.8 | – |
| CC(Sc1nnc(C2CC2)n1C1CC1)C(=O)Nc1ccc(C(N)=O)cc1 (stereo not drawn) | 23.3 | – |
| CCC(C)(C)n1nnnc1C(c1ccc(OC)c(OC)c1)N1CCN(C(=O)c2ccco2)CC1 (stereo not drawn) | 1.91 | – |
| COc1ccc(OC)c(NC(=O)/C=C/c2ccc(C)o2)c1 | -22.9 | – |
| Cc1cc(NC(=O)OC(C)C)ccc1-c1ccc(NC(=O)OC(C)C)cc1C | -2.37 | – |
| CCOC(=O)Nc1ccccc1N1C(=O)c2ccccc2C1=O | 7.52 | – |
| CC(C(=O)O)c1ccc(C2CCCCC2)c2ccccc12 (stereo not drawn) | -4.66 | – |
| CC(C)NS(=O)(=O)c1ccc(NC(=O)c2cccnc2)cc1 | -17.9 | – |
| S=C(Nc1cccnc1)Nc1ccccn1 | -7.96 | – |
| O=C(N/N=C/c1ccc([N+](=O)[O-])o1)c1cn(-c2ccccc2)nc1-c1ccc(F)cc1 | – | 5.8 µM (active) |
| COc1ccc(Cl)cc1NC(=O)CCN1CCOCC1 | -5.12 | – |
| C/C(=N/NC(=O)CN1CCN(S(=O)(=O)c2ccc(Br)cc2)CC1)c1ccncc1 | -17.6 | – |
| Cc1cc(NC(=O)CCS(=O)(=O)c2ccc(F)cc2)no1 | -10 | – |
| CCNS(=O)(=O)c1cc(-c2nnc(Nc3cccc(C(F)(F)F)c3)c3ccccc23)ccc1C | – | 5.8 µM (active) |
| CCCSC1=C(C#N)C(c2ccccc2C)C(C(=O)OC)C(=O)N1 (stereo not drawn) | -11.8 | – |
| CCOc1ccc(C(=O)CCN2CCOCC2)cc1 | – | 20.6 µM (active) |
| Cc1cc(NC(=O)CSc2nnc(Nc3ccccc3F)s2)no1 | 10.2 | – |
| O=C(Nc1nsc(-c2ccccc2)n1)c1ccncc1 | -26.7 | – |
